Rows were chosen to be rich in hits. Some 4.5% of all compounds tested hit in one or more screens of this group.
Jurkat NFkB inh – inhibitors of induced NF-kB luciferase reporter, primary screen, TCR NF-kB activation inhibitor project, cell-based, luminescence, uHTS | actives 0.53% (n = 330,000) | inhibition, % at 4 µM | Jurkat, PMA/ionomycin-induced NF-kB luciferase reporter | AID 435003, 2010; in the data active = inhibition above about 50%
aSyn 5UTR inh – MLPCN primary screen, SNCA 5' untranslated region. alpha-synuclein 5'UTR reporter, inhibitor activity. inhibition, % (tested at 7.5 µM). actives 0.82% (n = 300,000). AID 1813, 2009; in the data active = inhibition above about 60%;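 also: H4 neuroglioblastoma cells stably carrying SNCA 5'UTR luciferase fusion; 0% = DMSO wells and 100% = positive control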
CSC inhib – cancer stem cell viability inhibitors, primary screen, luminescence; inhibition, % at 7.5 µM; cancer stem cell-like cells viability; actives 1.1% (n = 300,000); AID 2717, 2010; in the data active = inhibition above about 75%; tested in HMLE shEcad cells
697 NFkB inh – inhibitors of PMA/ionomycin-induced NF-kB reporter, 697 cells, primary screen, B-cell NF-kB inhibitor project, cell-based, luminescence, uHTS | actives 0.33% (n = 330,000) | inhibition, % at 4 µM | 697 B-cell NF-kB luciferase reporter, 16 h; in the data active = inhibition above about 35%
Mdm2 MdmX PPI – inhibitors of human Mdm2-MdmX association, primary screen, cell-based, luminescence, split luciferase, SaOS-2, uHTS; SaOS-2 split-luciferase Mdm2/MdmX complementation; actives 3% (n = 330,000); inhibition, % at 8 µM; AID 485346, 2010; Protein Mdm4 (Homo sapiens) + E3 ubiquitin-protein ligase Mdm2 (Homo sapiens), …;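 active = inhibition of at least 50% at 8 µM in the primary screen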
Target sequence (O15151 whole entry, looked up): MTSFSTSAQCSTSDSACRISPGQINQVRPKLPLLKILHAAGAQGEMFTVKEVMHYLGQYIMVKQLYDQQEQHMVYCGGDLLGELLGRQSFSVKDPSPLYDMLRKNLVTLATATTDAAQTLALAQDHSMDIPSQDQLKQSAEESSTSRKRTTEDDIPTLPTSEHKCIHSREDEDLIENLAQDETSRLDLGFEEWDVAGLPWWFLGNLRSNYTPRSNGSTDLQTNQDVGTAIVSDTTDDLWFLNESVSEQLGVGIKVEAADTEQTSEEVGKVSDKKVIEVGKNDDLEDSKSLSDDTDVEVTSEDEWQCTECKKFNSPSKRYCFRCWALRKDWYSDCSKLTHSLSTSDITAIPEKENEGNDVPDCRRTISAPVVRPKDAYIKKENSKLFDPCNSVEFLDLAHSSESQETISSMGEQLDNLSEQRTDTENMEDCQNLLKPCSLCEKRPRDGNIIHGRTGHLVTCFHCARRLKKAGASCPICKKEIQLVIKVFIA
Target sequence (Q00987 whole entry, looked up): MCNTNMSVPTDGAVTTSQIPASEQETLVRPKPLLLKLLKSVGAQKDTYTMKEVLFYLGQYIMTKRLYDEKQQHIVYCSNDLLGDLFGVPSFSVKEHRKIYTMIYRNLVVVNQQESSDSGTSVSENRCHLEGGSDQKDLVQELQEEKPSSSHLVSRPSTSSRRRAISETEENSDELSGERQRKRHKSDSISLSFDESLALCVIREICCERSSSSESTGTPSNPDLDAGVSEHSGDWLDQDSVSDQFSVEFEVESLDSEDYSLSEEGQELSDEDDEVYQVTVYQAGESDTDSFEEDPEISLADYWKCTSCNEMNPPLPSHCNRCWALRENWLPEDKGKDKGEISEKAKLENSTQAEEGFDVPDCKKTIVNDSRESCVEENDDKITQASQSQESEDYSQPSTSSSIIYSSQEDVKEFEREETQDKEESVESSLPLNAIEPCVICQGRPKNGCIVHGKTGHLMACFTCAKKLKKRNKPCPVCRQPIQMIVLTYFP
Gli-Sufu antag – Gli-Sufu pathway antagonists, primary screen, luciferase luminescence, Sufu-KO-LIGHT cells, uHTS; Sufu-KO-LIGHT fibroblasts, Gli luciferase reporter luminescence; inhibition, % at 5 µM; actives 0.74% (n = 340,000);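 active = inhibition above about 55%, limit read from the data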;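 also: 0% = DMSO-treated cells and 100% = wells with medium but no cells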
Starred values were filed as active, the others as inactive; . = no result shown.

SMILES	Jurkat NFkB inh	aSyn 5UTR inh	CSC inhib	697 NFkB inh	Mdm2 MdmX PPI	Gli-Sufu antag
CC(OC(=O)c1ccc2ccccc2c1)C(=O)N(C)Cc1ccccc1 (stereo not drawn)	-2	.	7	11	31	-1
O=C(CSc1ccc2ccccc2c1Br)Nc1cccc(S(=O)(=O)NC2=NCCCCC2)c1	-22	64*	91*	-6	-11	8
Cc1ccc(/C=N/NC(=O)c2n[nH]c3c2CCCC3)cc1	25	77*	57	-220	37	23
O=[N+]([O-])c1cccc(-c2csc(Nc3ccccc3)n2)c1	-129	-299	94*	-97	-80	-36
Cc1ccc(-c2cn3nc(C)c(C)nc3n2)cc1	-72	73*	-2	-114	47	-74
CCCCc1c(O)cc(C)[nH]c1=O	-9	-10	3	7	-30	5
FC(F)(F)c1cc(CCN2C(=S)NC[C@@H]2CC2CCCCC2)cc(C(F)(F)F)c1	7	14	97*	-7	15	3
CC(C)(C)NC(=O)Cn1nnc(-c2ccc(OCc3c(F)cccc3Cl)cc2)n1	-5	-29	78*	-4	30	3
Cc1cc([N+](=O)[O-])nn1CC(=O)N/N=C/c1ccc(O)cc1O	26	13	80*	12	31	-1
CCOC(=O)c1c(C)[nH]c(C)c1S(=O)(=O)NCC1CCN(Cc2ccccc2F)CC1	-1	16	-7	-6	-6	18
Clc1ccc(Sc2oc(/C=N/n3cnnc3)cc2Br)cc1	8	9	-12	-15	2	-13
CCC1CCCCN1C(=S)Nc1ccc(OC(F)F)cc1 (stereo not drawn)	6	1	-2	-17	16	9
CCCCCCOc1ccc(C(=O)NCCCn2ccnc2)cc1	-16	-38	-1	-5	5	-4
Cc1ccc(-n2c3nc(=O)[nH]c(=O)c-3cc3cc([N+](=O)[O-])ccc32)cc1C	10	6	84*	-13	40	-5
CCOc1ccc(CCNc2nc3ccc(C)cc3n3cnnc23)cc1OCC	-16	-19	-26	-3	-8	-5
CN(C)c1ccc(/C=N/Nc2nc3ccccc3o2)cc1	-47	67*	25	-180	-42	-64
O=C1/C(=C/c2ccc(F)cc2)CCC1C1CCCC1 (stereo not drawn)	-31	-133	-1	-76	-25	-3
CCC(C)(C)NC(=O)C(c1ccc(C)cc1)N(CCN1CCOCC1)C(=O)CNC(=O)c1cccs1 (stereo not drawn)	15	2	-14	9	-8	-2
Cc1cc(C)cc(-n2c(C)cc(/C=C3\C(=N)N4N=C(CC(C)C)SC4=NC3=O)c2C)c1	17	-16	103*	2	8	0
CS(=O)(=O)N(CC(=O)NC1CCCC1)Cc1ccc(Cl)cc1	2	9	.	15	6	7
CN(C)C(CNS(=O)(=O)c1ccc2ccccc2c1)c1ccccc1 (stereo not drawn)	-18	2	82*	-15	-9	7
CC(=O)N1CCN(S(=O)(=O)c2cccc(C(=O)Nc3ccccc3N3CCCC3)c2)CC1	10	12	11	-10	-29	-1
CCc1ccc(S(=O)(=O)Nc2cc(SCC(=O)O)c(O)c3ccccc23)cc1	0	-13	114*	-18	20	0
COc1cccc(CNC(=O)CCc2nc3cc(S(=O)(=O)N4CCOCC4)ccc3n2C)c1	0	-10	-12	14	9	0
CN(C)c1ccc(C=c2c3ccccc3n3c2cc(-c2ccccc2)[n+]3C)cc1	.	.	.	.	.	86*
SMILES	Jurkat NFkB inh	aSyn 5UTR inh	CSC inhib	697 NFkB inh	Mdm2 MdmX PPI	Gli-Sufu antag
CCc1cc(-c2n[nH]c(C)c2-c2ccccc2Cl)c(O)cc1OC	-3	14	103*	-19	10	3
CC1CCC2C(=O)N(c3ccc(NC4CCCCC4)c([N+](=O)[O-])c3)C(=O)C2C1 (stereo not drawn)	-3	16	76*	-26	-7	0
CN1CCN(C2Cc3cc(F)ccc3Sc3ccc(Cl)cc32)CC1 (stereo not drawn)	5	10	-11	9	45	6
CCOc1ccc(Nc2nc(N)c3ccccc3n2)cc1	-55	102*	.	-159	-5	-18
Cc1onc(-c2ccccc2Cl)c1C(=O)N1CCCC1	0	-26	-4	6	22	46
NC(=O)C1CCN(C2=C(Cl)C(=O)c3ccccc3C2=O)CC1	0	-24	85*	34	12	12
CCCCNC(=O)C(CC)(ONc1ccccc1C(F)(F)F)c1ccccc1 (stereo not drawn)	11	.	38	1	28	7
COc1cc(/C=N/NS(=O)(=O)c2ccc3ccccc3c2)ccc1OCc1ccc(C(=O)O)cc1	42	84*	12	-20	50	-51
CCCc1cc(=O)n2[nH]c(C)c(-c3ccccc3)c2n1	0	3	2	11	24	6
Cc1ccc2[nH]c3nc(N/N=C/c4cccc(O)c4)nnc3c2c1	28	-2	81*	33	20	-25
CN(C)c1ccc(C=c2c3cc([N+](=O)[O-])ccc3n3c2cc(-c2ccccc2)[n+]3C)cc1	.	.	.	.	.	81*
Cc1cccc(OCCNc2cc(N3CCOCC3)ccc2[N+](=O)[O-])c1	-16	-23	5	-8	16	-13
Cc1cnc(C(=O)NC2CCSc3ccccc32)cn1 (stereo not drawn)	10	-8	0	16	-3	-4
CCCc1nc2ccccc2c(C(=O)OCC(=O)Nc2ccc(S(=O)(=O)N3CCOCC3)cc2)c1CC	10	3	91*	-20	38	7
Cn1c(CCNC(=O)c2ccccc2)nc2cc(NC(=O)C3CCCCC3)ccc21	-23	-27	-8	-4	-10	1
O=S(=O)(c1ccc(Br)cc1)N1CCN(c2cc(-c3ccccc3)nc3ncnn23)CC1	-5	-1	-22	4	21	10
C[C@H]1CCC/C=C/[C@@H]2C[C@H](O)C[C@H]2[C@H](O)[C@H](S(=O)c2ccc(O)cc2)CC(=O)O1 (stereo partly drawn)	.	.	.	.	.	28
O=C(NC1CCCCC1)c1ccc(Cn2cc(Cl)cn2)cc1	13	-12	-13	-2	-2	3
COc1ccc(NC(=O)c2c(N)no[n+]2[O-])cc1	27	12	103*	-7	-21	-9
O=C(N/N=C/c1cccc(O)c1)c1ccc(NC(=O)C2CCCCC2)cc1	7	12	11	-19	30	3
CN(C)c1ccc(/C=C/c2cc[n+](C)cc2)cc1	26	-30	-1	-10	48	70*
COc1ccc(N=Cc2c(O)c3ccccc3n2C(C)=O)cc1	-23	-132	7	-5	-5	-7

High-throughput results deposited in PubChem by several laboratories.
